In all, about 33,000 sequences were measured (“E-score (-0.5 to 0.5)”: median about -0.04, highest 2% from about 0.36 on). The full list was thinned out, with the highest values kept by preference.
target: T1, Hmlalpha2 (UniProt P0CY09); assay: PBM E-score (8-mer binding enrichment) (E-score (-0.5 to 0.5)); higher = stronger / more preferred TF binding; conditions: protein concentration: 200 nM; construct: GST-full length
T1 sequence: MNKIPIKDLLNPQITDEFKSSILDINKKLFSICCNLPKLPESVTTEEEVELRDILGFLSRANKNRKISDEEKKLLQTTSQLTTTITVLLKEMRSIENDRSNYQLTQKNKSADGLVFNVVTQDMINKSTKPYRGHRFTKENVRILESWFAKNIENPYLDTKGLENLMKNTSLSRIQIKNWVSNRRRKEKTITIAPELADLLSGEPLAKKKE
Experimental: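 Universal 'all 10-mer' protein binding microarrays (Agilent AMADID 015681) probed with GST-tagged S. cerevisiae TFs (full-length or DBD) made by in vitro transcription/translation (PURExpress), about 100-200 nM. Bound TF was detected with fluorescent anti-GST. Each ungapped 8-mer (which stands for itself and its reverse complement) is scored by the PBM enrichment score (E-score), a modified Wilcoxon-Mann-Whitney statistic from -0.5 to +0.5, computed with the Universal PBM Analysis Suite. Scale: above 0.35 generally sequence-specific binding.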

Sequence	PBM E-score
ACTGTAAG	0.0573
AATTGACA	0.275
ATAACATC	0.327
CTGCGAAA	0.0491
CGTGTACC	0.326
GAGCGCCA	-0.25
AAAATTGG	-0.167
CTGTTAAG	0.255
CTCACATA	0.0587
TGTGTTAA	0.471
GCCAAACA	-0.107
AGACATGC	0.171
AGTGTAAT	0.357
ACACGCGT	0.43
ATCCGTGG	-0.229
CCGTTAAC	0.0773
CACACACA	0.228
GGAAAGTA	-0.136
ACATGTCG	0.343
CACATAGG	0.0614
TACTGTCA	-0.0966
AGCCCTCC	-0.312
TAGACGCA	0.0971
CACAGATC	-0.0314
GCATGAAC	0.104

Sequence	PBM E-score
GAAGTCGA	-0.0459
CTAGTTCA	0.0551
CTAACATA	0.273
CCATGTCG	0.336
GCCACGAC	-0.0179
AACATGGG	0.415
CCCTGGGC	-0.302
GCTGTTAC	-0.0161
GCCTAGAA	-0.187
AAACACGA	0.383
ATACACCA	0.215
ATGTTGTG	0.362
ACGGTCCC	-0.356
ATATACAG	0.131
ATCCACAT	0.158
AATTACAC	0.467
CTGTACAA	0.288
ACTAACCC	0.0236
AAAACACG	0.426
CTGTTTAA	0.11
AAAATCGT	0.0614
TGTTGAAA	0.37
TACACAGA	0.424
CCGGCTGC	0.0149
ATATGCTG	-0.0833

Sequence	PBM E-score
CTTACATA	0.426
CACATGAA	0.237
GCCAGACA	-0.163
CACCTCAC	0.0105
GCTGTAAA	0.336
ATCTACTA	0.193
GTGTCAAA	0.382
CGCGTGTA	0.458
GTGTCTCA	-0.0554
AGCCACCG	-0.248
ATGTCATC	0.0953
ATGCTAAT	0.167
GACACAGA	-0.00939
GGTGTTAC	0.223
CATGGGGC	0.0176
GACGTGGA	-0.209
ACATGTTA	0.461
ATTCTTAA	0.148
CAATCGGC	-0.156
AACATGGC	0.406
CAGTACAG	0.0351
GTGTACAC	0.415
AGCAGGCG	0.046
AATTACCA	0.273
CTGTAAAG	0.244

Sequence	PBM E-score
CCTAATCA	0.0766
GAATGTTA	0.287
GCATGTAC	0.408
AACATGGT	0.384
GTGTTTTA	0.355
CATGTTAG	0.422
GGAAGCTA	-0.236
GATACATC	0.169
ACGCGATA	0.324
GGTATGTA	0.4
CTTTACGC	0.42
ATATTACG	0.352
AATCGGTC	-0.081
CTTAACCC	-0.0467
CGTTTAGA	-0.00881
ACTGTGTC	0.174
TCACAACA	0.324
CGGTTACA	0.367
CCGCGTAG	0.294
TTACGTAA	0.426
ATGTGTGA	0.202
ATCACTGG	-0.0104
ACATGGTA	0.397
AACATAGG	0.38
ATGGCAAA	-0.00556

Sequence	PBM E-score
ACACGTAG	0.351
AACACAAG	0.326
ACAAGCGA	0.112
CCGGGAAG	-0.179
AGCAAACG	-0.0759
GAATGTCA	0.0786
TCATGCCA	0.0681
ACACGGGC	0.325
GTTATCCA	0.0731
GATGTATA	0.237
GCGCAAGA	-0.0432
TATCTGGA	-0.16
ATCTGCCA	-0.149
ATTCCTGA	-0.0807
TACGTATA	0.327
AAGCGGGG	-0.0783
AATGTTAC	0.269
GTAACATA	0.355
AGGAGATG	-0.157
CCCGGTGA	-0.242
CTCTACAC	0.368
CTACACCC	0.0904
AGTCGGGG	-0.191
CACACGCA	0.19
ACGTAAAG	0.372

Sequence	PBM E-score
AACAACAC	0.375
CATCAAGC	-0.116
ACTGCTCG	-0.0631
AGTAAAAA	0.196
TTCTACAA	0.314
AAGGCCAC	-0.186
CAGTGTAC	0.154
CCCTAACG	-0.0128
AAGTAATG	0.196
TACACAAA	0.431
TGCGTTAA	0.397
AAACAACC	0.168
GGAGTGTA	0.18
CCCAGAAA	-0.0348
GGCAGCCC	-0.418
CACACCAG	-0.011
CCATAACA	0.333
GATTGTGC	0.0144
AGAACGAC	-0.0288
AAGTGTAG	0.0742
ATCGACCG	-0.223
CAGCCGTC	-0.132
AAAACACT	0.148
CTTGTACC	0.0814
AATAACAG	0.307

Sequence	PBM E-score
CCCTTTAG	-0.261
TCTAAGCA	-0.0643
CTGTCCAA	-0.0758
GTATTAAA	0.307
ACATGCCA	0.397
AAATACAA	0.347
ACGGCCCC	-0.437
CGTGTTGA	0.446
ATGTATTC	0.443
AGATTGTG	0.0599
CATTACAG	0.326
ACACGAAG	0.358
ACCACGTA	0.254
GTATCCTA	0.0388
AGGTGTAA	0.317
CAAACATG	0.34
GAAGATAA	0.242
CACGGTGA	0.155
ATGTTTCC	0.0968
AGGTTAAT	0.182
CAGTGTGG	-0.13
AGAGCTCC	-0.252
GACCTCCA	-0.0969
